According to PubChem BioAssay (NCI):
Compounds without any hit were thinned out: in the full panel of roughly 79,000, 15% have a hit. No stated cut-off is given here; in the data, active means growth inhibition above about 70%; inactive means the rest.

How the values were obtained:
[1] = NCI Yeast Anticancer Drug Screen. Data for the rad50 strain (AID 155);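 further: 0% = growth of vehicle-only cultures of the same strain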; details: S. cerevisiae rad50 strain growth inhibition; at 50.0 µM; stronger effect = higher value
Procedure, shortened: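 Cells are treated with compound, grown, and their growth is then scored against vehicle-only cultures of the same repair-deficient yeast strain.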

[2] = NCI Yeast Anticancer Drug Screen. Data for the mec2-1 strain (AID 157); details: S. cerevisiae mec2-1 strain, at 50.0 µM, stronger effect = higher value
Procedure, shortened: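 Readout is yeast growth inhibition, normalised to vehicle-treated controls, in the mec2-1 strain exposed to compound.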

[3] = NCI Yeast Anticancer Drug Screen. Data for the sgs1 mgt1 strain (AID 161);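 further: 0% = growth of cultures given vehicle only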; details: S. cerevisiae sgs1 mgt1 strain, at 50.0 µM, stronger effect = higher value
Procedure, shortened: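 Growth of a repair-deficient yeast mutant was monitored after compound treatment and expressed as inhibition relative to vehicle-treated cultures.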

[4] = NCI Yeast Anticancer Drug Screen. Data for the cln2 rad14 strain (AID 165);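 further: 0% = growth equal to vehicle treated cultures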; details: S. cerevisiae cln2 rad14 strain, at 50.0 µM, stronger effect = higher value
Procedure, shortened: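 Relative to vehicle controls, growth inhibition of compound-treated cln2 rad14 yeast was recorded.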

[5] = NCI Yeast Anticancer Drug Screen. Data for the bub3 strain (AID 167); details: S. cerevisiae bub3 mutant strain, at 50.0 µM, stronger effect = higher value
Procedure, shortened: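 Part of a panel of yeast mutants defective in DNA damage repair or cell cycle regulation. Each strain is grown with compound, and inhibition is calculated relative to solvent-treated cultures.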

[6] = NCI Yeast Anticancer Drug Screen. Data for the mlh1 rad18 strain (AID 175); details: S. cerevisiae mlh1 rad18 strain growth inhibition; at 50.0 µM; stronger effect = higher value
Procedure, shortened: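 Test agents were incubated with a yeast strain of defined genotype (DNA damage repair defect). Inhibition of growth was derived by comparison with vehicle-exposed cultures.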

Measured: growth inhibition

CC(C)=CCC/C(C)=C\CC/C(C)=C/CO
inactive: [1] -52.5% | [2] -77.8% | [3] -39.6% | [4] -26.1% | [5] -46.7% | [6] -41.5%

O=c1[nH]c(NCc2ccncc2)nc2nc[nH]c12
inactive: [1] 10.2% | [2] -3.8% | [3] -14.8% | [4] 3.1% | [5] -21.1% | [6] -52%

CC(=O)Nc1ccc(S(=O)(=O)c2ccc(NC(C)=O)cc2)cc1
inactive: [1] -10.6% | [2] -10.1% | [3] -48.5% | [4] -6.2% | [5] -26.5% | [6] -40.8%

Cc1nn(C(=O)c2ccc(Cl)cc2)c2c1C(c1ccco1)SC(N)=N2 (stereo not drawn)
inactive: [1] -28.6% | [2] -17.5% | [3] -8.8% | [4] -17.9% | [5] -18.1% | [6] -14.8%

C(=N/Nc1ccccn1)/NN/C=N/Nc1ccccn1
inactive: [1] -7.6% | [2] 6.25% | [3] -3.8% | [4] 7.1% | [5] -2.45% | [6] -4.9%

NC1C2C3C=CC(C3)C12 (stereo not drawn)
inactive: [1] 12.5% | [2] -3.85% | [3] -5.75% | [4] -28.9% | [5] -5.2% | [6] 8.95%

CC1(C)CCCC/C1=N\O
inactive: [1] 5.5% | [2] 24.2% | [3] 3.8% | [4] 24.4% | [5] 23.2% | [6] 3.3%

Cc1c(CN2CCOCC2)c(CN2CCOCC2)c(C)n1-c1ccc(Cl)cn1
inactive: [1] -31.1% | [2] 7.9% | [3] -23.1% | [4] -6.85% | [5] -15.7% | [6] 7.55%

Cc1[nH]c2c(O)ccc(O)c2c1C
inactive: [1] -1.05% | [2] -9.45% | [3] -9.15% | [4] -20.6% | [5] -8% | [6] 4.9%

OC(NN=C1CCCC1)(C(F)(F)Cl)C(F)(F)Cl
inactive: [1] -12.9% | [2] -19.9% | [3] -4.45% | [4] -25.3% | [5] -14.2% | [6] 9.15%

O=c1[nH]cnc2c1cnn2Cc1ccccc1
inactive: [1] 4.1% | [2] -4.85% | [3] 1.2% | [4] 2.1% | [5] 26.1% | [6] 1.95%

C=C(C)C1Cc2cc(C(C)=O)ccc2O1 (stereo not drawn)
inactive: [1] 12.7% | [2] -11.7% | [3] 9.55% | [4] 5.8% | [5] -4% | [6] -59.2%

CCNC(CCCC1CCCCC1)C(=O)O (stereo not drawn)
inactive: [1] -0.9% | [2] -18.4% | [3] -3.5% | [4] -27.2% | [5] -18.5% | [6] 4.7%

OCc1cc2ccc3ccccc3c2[nH]1
inactive: [1] 25.3% | [2] 24.9% | [3] 47.9% | [4] 2.65% | [5] 25.5% | [6] 25.6%

NC1=NS(=O)(=O)c2ccccc21
inactive: [1] 14.8% | [2] -11.7% | [3] 3.1% | [4] -48.7% | [5] -1.35% | [6] -1.55%

CCOC(=O)NC(=O)c1cn(CCCCCCOC(=O)NCCCCCCNC(=O)OCCCCCCn2cc(C(=O)NC(=O)OCC)c(=O)[nH]c2=O)c(=O)[nH]c1=O
inactive: [1] 32% | [2] 14.6% | [3] 27.8% | [4] 28.8% | [5] 13.4% | [6] 28.4%

CCCCCCCCCCCCCCCCCC(=O)Oc1ccc(OCc2ccccc2)cc1
inactive: [1] -13.5% | [2] -25.6% | [3] -11.4% | [4] 16.2% | [5] -11.4% | [6] -16.6%

O=C1c2ccccc2N2Oc3ccccc3C12c1ccccc1 (stereo not drawn)
inactive: [1] -3.45% | [2] -13.2% | [3] -16% | [4] 0.55% | [5] -21.2% | [6] 18.8%

NC(=O)C12C3C4C1C1C2C3C41C(N)=O (stereo not drawn)
inactive: [1] 29.1% | [2] 12.4% | [3] -1.7% | [4] 16.5% | [5] -5.8% | [6] 20.6%

COc1ccc(NC2=CC(=O)C(=O)c3ccccc32)nn1
inactive: [1] -4% | [2] 4.8% | [3] -19.8% | [4] -34.8% | [5] -1.65% | [6] -16%

COc1cccc(NC(=O)CSc2nnc(Cc3ccccc3)o2)c1
inactive: [1] -18.8% | [2] -11.9% | [3] -20.8% | [4] -8.2% | [5] -12.4% | [6] -36.5%

CCCCCC(CCCCC)=C(C#N)C(=O)OCC
inactive: [1] -6.15% | [2] 21.1% | [3] 7.55% | [4] -19.4% | [5] 19.9% | [6] 25.8%

O=C1NC(=S)S/C1=C\c1ccncc1
inactive: [1] 12.4% | [2] -7.4% | [3] -10.4% | [4] 0.9% | [5] 0.05% | [6] -19.1%

CN(C=C(c1ccccc1)c1ccccc1)c1ccccc1
inactive: [1] -15.6% | [2] -7.85% | [3] 2.2% | [4] -21.6% | [5] -12.8% | [6] -32.6%

CC12CCC=CC1=CC(=O)CC2 (stereo not drawn)
inactive: [1] 1.35% | [2] 16.5% | [3] 1.05% | [4] 4.65% | [5] -6.8% | [6] 32.9%

CC(C)(C)C(=O)OCC1C(=O)OCC1C(=O)N1Cc2cc3ccccc3nc2C1 (stereo not drawn)
inactive: [1] -7.7% | [2] -19.9% | [3] 1.55% | [4] -13% | [5] -8.2% | [6] -16.2%

O=C(Oc1cccc2ccccc12)c1ccccc1
inactive: [1] -10.4% | [2] 15.6% | [3] -5.2% | [4] -76.2% | [5] 6.25% | [6] -9.45%

CC(Oc1cc2oc(=O)cc(-c3ccccc3)c2cc1Cl)C(=O)O (stereo not drawn)
inactive: [1] -13.6% | [2] 9.45% | [3] 7.05% | [4] 14.7% | [5] -9.35% | [6] -7.1%

O=c1[nH]c(-c2ccc(-c3nc4cc([N+](=O)[O-])ccc4c(=O)[nH]3)cc2)nc2cc([N+](=O)[O-])ccc12
inactive: [1] -33% | [2] -13.8% | [3] -26.7% | [4] -6.9% | [5] -24.5% | [6] -13.3%

Cn1c(=O)c2[nH]c(CCCc3ccc([N+](=O)[O-])cc3)nc2n(C)c1=O
inactive: [1] -2.45% | [2] -5.5% | [3] -27.5% | [4] -26.9% | [5] -40.5% | [6] 4.75%

CC(OP(=O)(O)O)C(N)C(=O)O (stereo not drawn)
inactive: [1] 0.4% | [2] -34% | [3] -44.9% | [4] -39.1% | [5] -19.9% | [6] -5.2%

COn1c(-c2ccccc2)nc2c1C(=O)N(C)CN2C
inactive: [1] -14.2% | [2] 1.7% | [3] 7.3% | [4] -47.8% | [5] -6.9% | [6] 5.4%

COC(=O)C1(CCSc2ccccc2)CCCC1=O (stereo not drawn)
inactive: [1] 29.3% | [2] -33% | [3] 14.8% | [4] 5.05% | [5] 27% | [6] 6.65%

COc1cc2c(cc1OC)C(C(=O)O)C(c1ccccc1)N(C)C2=O (stereo not drawn)
inactive: [1] -36.8% | [2] -11.8% | [3] -6.5% | [4] 19.4% | [5] -13.2% | [6] 3.25%

Oc1ccc2ccccc2c1C=NCCS
inactive: [1] 24.9% | [2] 6.25% | [3] 2.7% | [4] -25.6% | [5] -3.4% | [6] 3.15%

C=CCCCCCCCCC(=O)N1CCN(C)CC1
inactive: [1] 46.1% | [2] -14% | [3] 9.1% | [4] 16.6% | [5] -5.25% | [6] 27.6%

CCN(CC)CC(C)C(O)(Cc1ccccc1)c1ccc(Cl)cc1 (stereo not drawn)
inactive: [1] 21.4% | [2] 17.6% | [3] 27.9% | [4] 33.5% | [5] 10.1% | [6] 17.4%

O=C(CN(Cc1ccccc1)Cc1ccccc1)NC(=O)c1ccccc1
inactive: [1] 4.5% | [2] -7.9% | [3] 8.45% | [4] -36.4% | [5] 9.55% | [6] -10.4%
